# Results taken from PubChem BioAssay (NCATS).
# Records with an inconclusive call do not appear. The source made the active and inactive calls. Calls follow the shape of the dose curve; as a rule, active = well fitted curve in the direction sought with a large enough effect; inconclusive = small, poorly fitted or top-dose-only effect, or another doubt; inactive = no such curve, though single readings can be large; an effect the other way counts as inactive or inconclusive.
# Tested on: not listed separately
# Test: P-glycoprotein substrates identified in KB-3-1 adenocarcinoma cell line, qHTS therapeutic library screen (AID 1346986);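 also: potency is for cytotoxicity meaning loss of cell viability; nearly all actives have a fitted effect of over 60% in size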
# Settings: KB-3-1 parental cells viability, CellTiter-Glo, 72 h; series mostly up to 44.5 µM; activity change, negative = cytotoxicity: at the top concentration
# Method in brief: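 KB-3-1 parental and colchicine-selected P-gp-overexpressing KB-8-5-11 cells (colchicine omitted during assay), 500 cells/well, dosed in dose-response for 72 h at 37 °C; CellTiter-Glo luminescence. Cytotoxic: curve class -1.1 to -2.4, max response >50%, AC50 < 10 uM.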
# Potency is read from the fitted curve at half-maximal effect.
row,SMILES,Potency
1,C[C@@H]1COCCN1c1cc(C2(S(C)(=N)=O)CC2)nc(-c2ccnc3[nH]ccc23)n1 (some centres undefined),6.51 µM (active)
2,COc1ccccc1-c1cc(Nc2cccc(CS(N)(=O)=O)c2)ncn1,11.6 µM (active)
3,C=CC(=O)Nc1cc(Nc2nccc(-c3cn(C)c4ccccc34)n2)c(OC)cc1N(C)CCN(C)C,10.3 µM (active)
4,Cc1[nH]c(/C=C2\C(=O)Nc3ccc(F)cc32)c(C)c1C(=O)NC[C@H](O)CN1CCOCC1,14.6 µM (active)

# Tested on: not listed separately
# Test: P-glycoprotein substrates identified in KB-8-5-11 adenocarcinoma cell line, qHTS therapeutic library screen (AID 1346987); also: nearly all actives have a fitted effect of over 65% in size; as to activity change, negative = cytotoxicity: % is scaled to controls: 0 for no effect and ±100 for the full control effect
# Settings: KB-8-5-11 (P-gp overexpressing) viability, CellTiter-Glo, 72 h; series mostly up to 44.5 µM; activity change, negative = cytotoxicity: at the top concentration
# Method in brief: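 Steps: plate 500 KB-8-5-11 cells/well in DMEM + 10% FCS (colchicine removed); pin compounds in dose-response; incubate 72 h, 37 degree C, 5% CO2; add CellTiter-Glo, 5 min; read luminescence.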
SMILES,Potency,outcome,"activity change, negative = cytotoxicity"
O=[N+]([O-])c1ccc(-[n+]2nc(-c3ccccc3)nn2-c2ccc(I)cc2)cc1,18.4 µM (active),–,–
CC1(C)CC[C@]2(C(=O)OC3OC(CO)C(O)C(O)C3O)CC[C@]3(C)C(=CCC4[C@@]5(C)CC[C@H](OC6OC(C(=O)O)C(O)C(O)C6O)C(CO)(CO)C5CC[C@]43C)[C@@H]2C1 (some centres undefined),–,inactive [at 9.29 µM],–
O=C(Nc1ccc(F)cc1)N1CCc2ccccc2C1c1ccc(C(F)(F)F)cc1 (centres undefined),20.6 µM (active),–,–
CN(C)C(=O)c1cc2cnc(Nc3ccc(N4CCNCC4)cn3)nc2n1C1CCCC1,–,–,-6.9% (inactive)
COc1cc(O)c(C(=O)CCc2ccc(O)cc2)c(O[C@@H]2O[C@H](CO)[C@@H](O)[C@H](O)[C@H]2O)c1,–,–,-3.28% [at 17.3 µM] (inactive)
CN1CCN(C(=O)c2ccc(Nc3nccc(-c4cccs4)n3)cc2Cl)CC1,18.4 µM (active),–,–
COc1ccccc1-c1cc(Nc2cccc(CS(N)(=O)=O)c2)ncn1,–,–,0.591% (inactive)
O=C(NNc1ccccc1)c1ccncc1,–,–,-9.36% (inactive)
C=CC(=O)Nc1cc(Nc2nccc(-c3cn(C)c4ccccc34)n2)c(OC)cc1N(C)CCN(C)C,11.6 µM (active),–,–
COc1ccc(CNC(=O)Nc2ncc([N+](=O)[O-])s2)cc1,23.1 µM (active),–,–

# Tested on: not listed separately
# Test: Confirmatory screen GU Rhodamine qHTS for Zika virus inhibitors qHTS (AID 1347157); also: nearly all actives have a fitted effect of over 70% in size
# Settings: purified enzyme assay, Rhodamine110 substrate fluorescence, 15 min; series mostly up to 114 µM; activity change, negative = inhibition: at the top concentration
# Method in brief: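 Buffer 10 mM Tris-HCl pH 8.0, 0.01% Tween 20. Unlinked protease 25 nM; compound preincubation 15 min, RT, protected from light. Substrate Rhod110, 1.5 microM; ~15% conversion in 15 min.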
row,SMILES,Potency
1,CC(=O)N1c2ccc(-c3ccc(C(=O)O)cc3)cc2C(Nc2ccc(Cl)cc2)CC1C (centres undefined),17.5 µM (active)
2,CC1CCC2C(=CCC(O)C2(C)C)C1(C)Cc1c(O)cc(CO)c(C=O)c1O (centres undefined),24.3 µM (active)
3,O=C(NCc1ccc(Oc2ccccc2)cc1)c1nc(-c2cc(Br)c(O)c(Br)c2)no1,1.75 µM (active)

# Tested on: Zika virus NS2B-NS3 protease (unlinked complex)
# Test: Primary screen GU Rhodamine qHTS for Zika virus inhibitors: Unlinked NS2B-NS3 protease assay (AID 1347159); also: nearly all actives have a fitted effect of over 60% in size; as to activity change, negative = inhibition: % is scaled to controls: 0 for no effect and ±100 for the full control effect
# Settings: Recombinant ZIKV NS2B-NS3 protease, Rhodamine110 substrate fluorescence; series mostly up to 107 µM; activity change, negative = inhibition: at the top concentration
# Method in brief: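 A qHTS format was used, with compound concentrations ranging up to 114 microM. Each compound was preincubated with 25 nM NS2B-NS3 protease, and the substrate was then added at 1.5 microM. Curves were fitted with a 4-parameter Hill model.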
SMILES,"activity change, negative = inhibition",Potency
O=[N+]([O-])c1ccc(-[n+]2nc(-c3ccccc3)nn2-c2ccc(I)cc2)cc1,7.68% (inactive),–
C=C(C)C(=O)OC1[C@@H]2C(=C)C(=O)O[C@@H]2C[C@@H](C)[C@@H]2C=CC(=O)[C@@]12C (some centres undefined),29% (inactive),–
COc1cc2ncnc(Nc3ccc(Oc4ccccc4)cc3)c2cc1OC,48.2% (inactive),–
CCC(C)n1cc(C)c2c(C(=O)NCc3c(C)cc(C)[nH]c3=O)cc(-c3ccc(N4CCNCC4)nc3)cc21 (centres undefined),-1.64% (inactive),–
CC1(C)CC[C@]2(C(=O)OC3OC(CO)C(O)C(O)C3O)CC[C@]3(C)C(=CCC4[C@@]5(C)CC[C@H](OC6OC(C(=O)O)C(O)C(O)C6O)C(CO)(CO)C5CC[C@]43C)[C@@H]2C1 (some centres undefined),6.88% [at 32.5 µM] (inactive),–
COc1ccc(C(=O)N(CCC(C)C)Cc2nc(C)c(C)n2Cc2ccccc2C)c(OC)c1,-5.31% (inactive),–
O=C(Nc1ccc(F)cc1)N1CCc2ccccc2C1c1ccc(C(F)(F)F)cc1 (centres undefined),-21.8% (inactive),–
Cc1ccc(C(=O)N2CCN(c3ccc([N+](=O)[O-])cc3)CC2)cc1Cl,-13.6% (inactive),–
CN(C)C(=O)c1cc2cnc(Nc3ccc(N4CCNCC4)cn3)nc2n1C1CCCC1,8.82% (inactive),–
COc1cc(O)c(C(=O)CCc2ccc(O)cc2)c(O[C@@H]2O[C@H](CO)[C@@H](O)[C@H](O)[C@H]2O)c1,-27.7% [at 57.1 µM] (inactive),–
CN1CCN(C(=O)c2ccc(Nc3nccc(-c4cccs4)n3)cc2Cl)CC1,-26.4% (inactive),–
Cc1ccc2c(Nc3ccc(Cl)cc3)nccc2c1Nc1ncccc1-c1ncnc2nc[nH]c12,-4.68% (inactive),–
COc1ccccc1-c1cc(Nc2cccc(CS(N)(=O)=O)c2)ncn1,7.55% (inactive),–
Cc1ccc(C2(COC(=O)C(C)C)CO2)c(OC(=O)C(C)C)c1 (centres undefined),25.9% (inactive),–
CC1(C)CC23[C@@H]4CC(=O)[C@@H]2COC(=O)[C@@H]3CC[C@H]41,-3.63% (inactive),–
O=C(NNc1ccccc1)c1ccncc1,8.81% (inactive),–
C=CC(=O)Nc1cc(Nc2nccc(-c3cn(C)c4ccccc34)n2)c(OC)cc1N(C)CCN(C)C,260% (inactive),–
O=C(NC(NC(=S)Nc1ccc(F)c([N+](=O)[O-])c1)C(Cl)(Cl)Cl)C(c1ccccc1)c1ccccc1 (centres undefined),-25.6% [at 32.5 µM] (inactive),–
Cc1[nH]c(/C=C2\C(=O)Nc3ccc(F)cc32)c(C)c1C(=O)NC[C@H](O)CN1CCOCC1,1.23% (inactive),–
CCCCn1c(-c2ccccc2)nc(-c2ccccc2)c1CN(Cc1ccc2c(c1)OCO2)Cc1ccc2c(c1)OCO2,-16% (inactive),–
O=C(NCc1ccc(Oc2ccccc2)cc1)c1nc(-c2cc(Br)c(O)c(Br)c2)no1,–,2.82 µM (active)

# Tested on: Zika virus NS2B-NS3 protease (linked construct)
# Test: Primary screen NINDS Rhodamine qHTS for Zika virus inhibitors (AID 1347160); also: nearly all actives have a fitted effect of over 55% in size; as to activity change, negative = inhibition: % is scaled to controls: 0 for no effect and ±100 for the full control effect
# Settings: purified NS2B-NS3 protease, Rhodamine110 substrate fluorescence; series mostly up to 57.1 µM; activity change, negative = inhibition: at the top concentration
# Method in brief: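 Kinetic fluorescence (Ex 480 nm, Em 540 nm) over 15 min with 1.5 microM Rhodamine110 peptide and 25 nM linked protease.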
SMILES,outcome,"activity change, negative = inhibition",Potency
O=[N+]([O-])c1ccc(-[n+]2nc(-c3ccccc3)nn2-c2ccc(I)cc2)cc1,inactive,–,–
COc1ccccc1NC(=O)Nc1ccc2ccccc2c1,–,21.4% (inactive),–
C=C(C)C(=O)OC1[C@@H]2C(=C)C(=O)O[C@@H]2C[C@@H](C)[C@@H]2C=CC(=O)[C@@]12C (some centres undefined),–,12.7% [at 33.1 µM] (inactive),–
COc1cc2ncnc(Nc3ccc(Oc4ccccc4)cc3)c2cc1OC,–,168% (inactive),–
CCC(C)n1cc(C)c2c(C(=O)NCc3c(C)cc(C)[nH]c3=O)cc(-c3ccc(N4CCNCC4)nc3)cc21 (centres undefined),–,43.5% (inactive),–
CC(C)[C@@H](C)/C=C/[C@@H](C)[C@H]1CC[C@H]2C3=CC=C4C[C@@H](O)CC[C@]4(C)C3=CC[C@]12C,inactive,–,–
Cn1c(NC[C@@H](N)Cc2ccccc2)nc(-c2ccncc2)c(-c2ccc3ccccc3c2)c1=O,–,203% (inactive),–
CC1(C)CC[C@]2(C(=O)OC3OC(CO)C(O)C(O)C3O)CC[C@]3(C)C(=CCC4[C@@]5(C)CC[C@H](OC6OC(C(=O)O)C(O)C(O)C6O)C(CO)(CO)C5CC[C@]43C)[C@@H]2C1 (some centres undefined),–,26.2% [at 15.1 µM] (inactive),–
Nc1ncnc2c1ncn2[C@@H]1O[C@H](CO)C[C@H]1O,–,-0.204% (inactive),–
CCOC(=O)c1cnn(-c2ccc(NC(=O)C(Cl)=C(Cl)Cl)cc2)c1C(F)(F)F,–,-2.63% (inactive),–
CC(=O)N1c2ccc(-c3ccc(C(=O)O)cc3)cc2C(Nc2ccc(Cl)cc2)CC1C (centres undefined),–,–,8.91 µM (active)
COc1ccc(C(=O)N(CCC(C)C)Cc2nc(C)c(C)n2Cc2ccccc2C)c(OC)c1,–,-6.83% (inactive),–
O=C(Nc1ccc(F)cc1)N1CCc2ccccc2C1c1ccc(C(F)(F)F)cc1 (centres undefined),–,-28.8% (inactive),–
Cc1ccc(C(=O)N2CCN(c3ccc([N+](=O)[O-])cc3)CC2)cc1Cl,–,-8.14% (inactive),–
CN(C)C(=O)c1cc2cnc(Nc3ccc(N4CCNCC4)cn3)nc2n1C1CCCC1,inactive,–,–
C=C1/C(=C/C=C2\CCC[C@]3(C)[C@@H]([C@H](C)/C=C/C(=O)C4CC4)CC[C@@H]23)C[C@@H](O)C[C@@H]1O,–,-9.6% (inactive),–
CC1OC2OC3C(OCC(O)C3O)OC(=O)C34CCC(C)(C)CC3C3=CCC5C6(C)CC(O)C(OC7OC(CO)C(O)C(O)C7OC7OCC(OC(=O)CC(C)(O)CC(=O)OC1C(OC1OCC(O)C(O)C1O)C2O)C(O)C7O)C(C)(CO)C6CCC5(C)C3(C)CC4O (centres undefined),–,-17.1% [at 33.1 µM] (inactive),–
CC(C)(C)c1ccc(-c2nc3ccccc3[nH]2)cc1,inactive [at 33.1 µM],–,–

SMILES,outcome,"activity change, negative = inhibition",Potency
CCN1CCN(Cc2ccc(-c3cc4c(NC(C)c5ccccc5)ncnc4[nH]3)cc2)CC1 (centres undefined),–,99.9% (inactive),–
CN1CCN(C(=O)c2ccc(Nc3nccc(-c4cccs4)n3)cc2Cl)CC1,–,8.89% (inactive),–
Cc1ccc2c(Nc3ccc(Cl)cc3)nccc2c1Nc1ncccc1-c1ncnc2nc[nH]c12,–,0.0856% (inactive),–
COc1ccccc1-c1cc(Nc2cccc(CS(N)(=O)=O)c2)ncn1,–,11.7% (inactive),–
Cc1ccc(C2(COC(=O)C(C)C)CO2)c(OC(=O)C(C)C)c1 (centres undefined),–,20.6% [at 33.1 µM] (inactive),–
CC1(C)CC23[C@@H]4CC(=O)[C@@H]2COC(=O)[C@@H]3CC[C@H]41,–,10.2% (inactive),–
COc1cc2ncnc(Oc3cccc(NC(=O)Nc4cc(C(C)(C)C(F)(F)F)on4)c3)c2cc1OC,–,-8.16% (inactive),–
O=C(NNc1ccccc1)c1ccncc1,–,6% (inactive),–
CN(CCCNC(=O)c1ccc2nc3c(c(Cl)c2c1)CCCC3)Cc1ccccc1,–,117% (inactive),–
C=CC(=O)Nc1cc(Nc2nccc(-c3cn(C)c4ccccc34)n2)c(OC)cc1N(C)CCN(C)C,–,307% (inactive),–
CCN(CCCOc1ccc2c(Nc3cc(CC(=O)Nc4cccc(F)c4)[nH]n3)ncnc2c1)CCOP(=O)(O)O,–,23% (inactive),–
OCC(Cc1ccccc1)Nc1nc(Oc2ccc3c(c2)CCC3)nc2c1ncn2Cc1ccc(-c2ccccc2)cc1 (centres undefined),–,-24.6% (inactive),–
O=C(NC(NC(=S)Nc1ccc(F)c([N+](=O)[O-])c1)C(Cl)(Cl)Cl)C(c1ccccc1)c1ccccc1 (centres undefined),–,4.68% [at 15.1 µM] (inactive),–
Cc1[nH]c(/C=C2\C(=O)Nc3ccc(F)cc32)c(C)c1C(=O)NC[C@H](O)CN1CCOCC1,–,21.2% (inactive),–
CC1CCC2C(=CCC(O)C2(C)C)C1(C)Cc1c(O)cc(CO)c(C=O)c1O (centres undefined),inactive [at 33.1 µM],–,–
CCCCn1c(-c2ccccc2)nc(-c2ccccc2)c1CN(Cc1ccc2c(c1)OCO2)Cc1ccc2c(c1)OCO2,–,53.3% (inactive),–
COc1ccc(CNC(=O)Nc2ncc([N+](=O)[O-])s2)cc1,–,-20.6% (inactive),–
O=C(NCc1ccc(Oc2ccccc2)cc1)c1nc(-c2cc(Br)c(O)c(Br)c2)no1,–,–,2.51 µM (active)
